# Experimental data from PubChem BioAssay AID588397 (National Center for Advancing Translational Sciences (NCATS), 2011).
# Screen size: about 1,300 compounds; about 1,000 (77%) were called active. Another 7% or so got no clear call; they are omitted. Calls follow the shape of the dose curve; as a rule, active = well fitted inhibition curve with a large enough effect; inconclusive = small, poorly fitted or top-dose-only effect; inactive = no such curve, though single readings can be large or run the other way. The set was probably picked from earlier hits. The list shows a part of the results.
# Test: qHTS of small molecules that selectively kill Giardia lamblia: Hit Validation.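 Also: viability measured as ATP content by luminescence so killing lowers signal; trophozoites exposed to compounds for 48 h anaerobically at 37 °C; nearly all actives have a fitted effect of over 65% in size.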
# Settings: Giardia lamblia trophozoite viability, dose-response; series mostly up to 38.3 µM
# Description: Giardia lamblia is a human pathogen afflicting impoverished nations, and the most common cause of outbreaks of diarrhea in the United States. Giardia has been classified by the CDC as a category B bioterrorism organism. The favored anti giardiasis drugs in the US are metronidazole or tinidazole, compounds that have undesirable side effects. Moreover, increasing resistance to drug regimes and recurrence are a concern. It is thus clear that alternative drug treatments are needed.
# In a collaboration between the University of Maryland, College Park and the NIH Chemical Genomics Center, a bioluminescence Giardia viability assay based on the trophozoites' ATP content was developed. This assay is suitable for high throughput screening, and miniaturized the assay for compound screening in 1536-well plates. The goal of the project is to screen the Molecular Libraries Small Molecule Repository (MLSMR) for compounds that selectively kill Giardia trophozoites.
# NIH Chemical Genomics Center [NCGC]
# NIH Molecular Libraries Probe Centers Network [MLPCN]
# Assay Submitter (PI): Osnat Herzberg, University of Maryland, College Park, MD.
# 1. Dispense 2 ul/well media
# 2. Dispense 23 nl/well compounds
# 3. Dispense 4 ul/well Giardia trophozoites at a concentration of 100 cells/well
# 4. Incubate 48 hrs at 37 deg C anaerobically
# 5. Dispense 4 ul/well ATPLite 1-Step Luminescence assay kit
# 6. Incubate 15-30 min at room temperature
# 7. Read luminescence signal on ViewLux plate reader
# Potency is read from the fitted curve at half-maximal effect.
row,Structure (SMILES),Potency
1,O=C(COc1cccnc1[N+](=O)[O-])Nc1ccc2c(c1)OC(F)(F)O2,5.79 µM (active)
2,Oc1cccc(-c2nnc(-c3cccc(O)c3)nn2)c1,1.16 µM (active)
3,CCc1nn2c(=O)c(S(=O)(=O)Nc3ccc(Cl)cc3)c(C)nc2s1,inactive
4,c1csc(-c2ccc(N3CCOCC3)nn2)c1,3.65 µM (active)
5,O=[N+]([O-])c1nn(-c2ccc3c(c2)OCCO3)n(O)c1=NC1CCCC1,3.65 µM (active)
6,Cn1ccsc1=NC(=O)c1ccc([N+](=O)[O-])o1,0.206 µM (active)
7,Cc1cc(NC(=O)c2ccc(C(C)(C)C)cc2)no1,6.5 µM (active)
8,Cn1c(-c2ccc(C(=O)c3ccccc3)s2)nc2ccccc21,3.26 µM (active)
9,Cc1cc(O)ccc1N1C(=O)c2cccc3cc([N+](=O)[O-])cc(c23)C1=O,2.9 µM (active)
10,Cc1ccc(NC(=O)C2CCN(S(=O)(=O)c3cc([N+](=O)[O-])ccc3Cl)CC2)nc1,4.6 µM (active)
11,O=c1c([N+](=O)[O-])cccn1Cc1ccc(F)cc1Cl,2.31 µM (active)
12,Cn1nc([N+](=O)[O-])nc1Sc1cccc2cccnc12,7.29 µM (active)
13,Cc1c(C(=O)O)sc2nc(SCC(=O)Nc3ccc(S(=O)(=O)NC(C)(C)C)cc3)[nH]c(=O)c12,inactive
14,O=C(CN1C(=O)c2ccccc2S1(=O)=O)c1ccc2c(c1)OCCCO2,1.03 µM (active)
15,O=C1/C(=C/c2ccc(O)c([N+](=O)[O-])c2)SC(=S)N1Cc1ccccc1,1.45 µM (active)
16,Clc1ccc(CSc2nc3ccncc3[nH]2)cc1,0.579 µM (active)
17,COc1ccc(NS(=O)(=O)c2ccc(C)cc2)c([N+](=O)[O-])c1,1.83 µM (active)
18,COc1cc(N=Nc2c(C)n(C)n(-c3ccccc3)c2=O)ccc1N,2.31 µM (active)
19,C/C(=N\NC(=O)COc1ccc(C)cc1Br)c1cc([N+](=O)[O-])cs1,1.63 µM (active)
20,NS(=O)(=O)c1ccc(Nc2ncccc2[N+](=O)[O-])cc1,0.41 µM (active)

row,Structure (SMILES),Potency
1,NC(=O)c1c(NC(=O)c2ccc([N+](=O)[O-])o2)sc2c1CCCC2,0.65 µM (active)
2,O=c1cc(-c2ccccc2)[nH]c2cc(Cl)ccc12,inactive
3,Cc1cnc(N=Nc2ccccc2)[nH]1,9.18 µM (active)
4,CC(=O)N1CCN(c2ccc(S(C)(=O)=O)cc2[N+](=O)[O-])CC1,1.03 µM (active)
5,NCCCn1c(C(=O)c2cc(Cl)c(N)c(Cl)c2)c2ccc([N+](=O)[O-])cc2[n+]1[O-],1.63 µM (active)
6,O=[N+]([O-])c1ccc(-c2nc(C(Cl)Cl)c3ccccc3n2)cc1,1.3 µM (active)
7,CCN(CC)CCCC(C)Nc1cc(/C=C/c2ccccc2Cl)nc2cc(Cl)ccc12 (centres undefined),3.26 µM (active)
8,O=[N+]([O-])c1ccc2c3n([n+]([O-])c2c1)CCN=C3c1ccc(Cl)cc1,4.1 µM (active)
9,CCC(C(=O)OC)n1c(-c2ccccc2)nc2ccccc2c1=O (centres undefined),inactive
10,CC(=O)c1c(C)oc2c1C(=O)c1ccccc1C2=O,4.6 µM (active)
11,CC(C)c1ccc(N=c2c([N+](=O)[O-])nn(-c3ccc4c(c3)OCCO4)n2O)cc1,2.05 µM (active)
12,CCN(CC)CCNC(=O)c1ccc(NC(=O)COc2ccc3c(c2)CCC3)cc1,inactive
13,NC(=O)CCCn1c(C(=O)c2cc(Cl)c(N)c(Cl)c2)c2ccc([N+](=O)[O-])cc2[n+]1[O-],5.16 µM (active)
14,O=[N+]([O-])c1c(Nc2ccc(Br)cc2)ccc2nonc12,2.9 µM (active)
15,COc1ccc(C(C)=O)cc1COc1cccnc1[N+](=O)[O-],6.5 µM (active)
16,O=C(Nc1ccccc1Cl)c1ccc([N+](=O)[O-])o1,1.3 µM (active)
17,Cc1ccc(C(C(=O)NCc2ccco2)N(C(=O)CNC(=O)c2cccs2)c2c(C)cccc2C)cc1 (centres undefined),0.818 µM (active)
18,COc1cc2nc(N3CCN(C)CC3)nc(NC3CC3)c2cc1OC,0.365 µM (active)
19,CCn1c(CCNC(=O)c2ccc(F)cc2)nc2ccccc21,inactive
20,CC(=O)NC(Cc1cccc(C)c1)C(=O)NC1CCN(c2ncccc2[N+](=O)[O-])CC1 (centres undefined),4.6 µM (active)

row,Structure (SMILES),Potency
1,COc1cccc(/C=C/c2ccc3ccccc3[n+]2C)c1OC,5.79 µM (active)
2,CN(C)c1ccc(C2Nc3cccc4cccc(c34)N2)cc1,3.65 µM (active)
3,O=[N+]([O-])c1ccc(CSc2nnc(-c3cccnc3)o2)cc1,3.65 µM (active)
4,COc1cc(/C=C/c2onc(C)c2[N+](=O)[O-])cc(OC)c1OC,2.05 µM (active)
5,O=C(N/N=C/c1ccc([N+](=O)[O-])s1)c1ccccc1Br,1.63 µM (active)
6,Cc1ccc(OCC(=O)c2cc(C)n(Cc3cccs3)c2C)c([N+](=O)[O-])n1,0.818 µM (active)
7,C[C@H](CO)N1C[C@H](C)[C@H](CN(C)C(=O)Nc2ccc(C(F)(F)F)cc2)Oc2c(NC(=O)c3ccncc3)cccc2C1=O,inactive
8,O=[N+]([O-])c1nn(-c2ccccc2)[n+]([O-])c1N1CCN(c2ccccc2F)CC1,1.16 µM (active)
9,COc1ccc(NC(=O)c2ccco2)c(NC(=O)c2ccc([N+](=O)[O-])cc2)c1,4.1 µM (active)
10,Cc1ccc(C(=O)Nc2ncc([N+](=O)[O-])s2)cc1,0.259 µM (active)
11,Cc1ccc(-c2csc(NC(=O)c3ccc([N+](=O)[O-])o3)n2)cc1,1.63 µM (active)
12,O=C(CNc1ccc2ccccc2c1)N/N=C/c1ccc([N+](=O)[O-])o1,1.03 µM (active)
13,O=[N+]([O-])C(/C=C(/Cl)[N+](=O)[O-])=C(N1CCCCC1)N1CCCCC1,1.16 µM (active)
14,CC(C)C(=O)NC(=S)Nc1ccc(S(=O)(=O)N2CCCC2)cc1,inactive
15,Cc1cc(C)c2nc(NC(=O)c3ccc([N+](=O)[O-])o3)sc2c1,1.16 µM (active)
16,O=C(Nc1ccc(N2CCCCC2)cc1)c1ccc([N+](=O)[O-])o1,3.26 µM (active)
17,O=[N+]([O-])c1cc(/C=N/Nc2nc(N3CCCCC3)nc(N3CCCCC3)n2)ccc1O,6.5 µM (active)
18,CC(CSc1nnnn1-c1ccccc1)Cn1c(N2CCCC2)nc2c1c(=O)[nH]c(=O)n2C (centres undefined),0.183 µM (active)
19,O=C(/C=C/c1cccc([N+](=O)[O-])c1)c1ccco1,7.29 µM (active)
